Test results as given in PubChem BioAssay (NCI).
Compounds without any hit were thinned out: in the full panel of roughly 79,000, 15% have a hit. Active and inactive are the calls of the source. Cut-off read from the data, not from the text of the source: active = growth inhibition above about 70%; inactive = the rest.

Key:
[1] = NCI Yeast Anticancer Drug Screen. Data for the rad52 strain (AID 147);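 note: 0% = growth of vehicle-treated control cultures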; conditions: S. cerevisiae rad52 mutant growth inhibition, active compounds read high
How it was run: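 Vehicle-treated cultures served as the reference for growth inhibition of compound-exposed yeast bearing a DNA repair mutation.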

[2] = NCI Yeast Anticancer Drug Screen. Data for the wt1 strain (AID 149);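 note: 0% = growth of vehicle-treated wt1 cultures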; conditions: S. cerevisiae wt1 strain (SPY 50644) growth inhibition, active compounds read high
How it was run: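 Yeast wt1 strain exposed to compounds; growth inhibition measured relative to vehicle-treated controls.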

[3] = NCI Yeast Anticancer Drug Screen. Data for the rad50EPP+ strain (AID 151);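 note: 0% = growth of vehicle-treated control cultures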; conditions: S. cerevisiae rad50 mutant strain, active compounds read high
How it was run: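 In this screen, rad50EPP+ yeast were exposed to compounds. Growth inhibition was scored against vehicle-treated controls.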

[4] = NCI Yeast Anticancer Drug Screen. Data for the mgt1 strain (AID 153); conditions: S. cerevisiae mgt1 mutant growth inhibition, active compounds read high
How it was run: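 mgt1 strain exposed; growth vs vehicle control recorded as inhibition.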

[5] = NCI Yeast Anticancer Drug Screen. Data for the rad50 strain (AID 155);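 note: 0% = growth of vehicle-only cultures of the same strain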; conditions: S. cerevisiae rad50 strain growth inhibition, active compounds read high
How it was run: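 Yeast carrying a defined DNA repair defect were exposed to test compounds, and growth was compared with vehicle-treated controls to give percent inhibition.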

[6] = NCI Yeast Anticancer Drug Screen. Data for the mec2-1 strain (AID 157); conditions: S. cerevisiae mec2-1 strain, active compounds read high
How it was run: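 Vehicle-treated cultures served as reference for growth inhibition of compound-exposed mec2-1 yeast.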

[7] = NCI Yeast Anticancer Drug Screen. Data for the rad14 strain (AID 159);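 note: 0% = growth of vehicle-treated control cultures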; conditions: S. cerevisiae rad14 strain growth inhibition, active compounds read high
How it was run: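 Yeast cells carrying a defined DNA-repair defect were exposed to compounds, and growth inhibition was calculated relative to vehicle-treated control cultures.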

[8] = NCI Yeast Anticancer Drug Screen. Data for the sgs1 mgt1 strain (AID 161);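 note: 0% = growth of cultures given vehicle only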; conditions: S. cerevisiae sgs1 mgt1 strain, active compounds read high
How it was run: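 Test agents were incubated with a DNA-repair-mutant yeast strain. Growth was then read and compared against vehicle-treated controls.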

[9] = NCI Yeast Anticancer Drug Screen. Data for the CLN2oe strain (AID 163);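 note: 0% = growth of vehicle-only control cultures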; conditions: S. cerevisiae CLN2oe strain, active compounds read high
How it was run: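 Inhibition relative to vehicle-treated yeast is reported. Cells: strain with genetic alteration in cell-cycle control, grown with compound.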

[10] = NCI Yeast Anticancer Drug Screen. Data for the cln2 rad14 strain (AID 165);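 note: 0% = growth equal to vehicle treated cultures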; conditions: S. cerevisiae cln2 rad14 strain, active compounds read high
How it was run: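 Each compound was tested on cln2 rad14 yeast. Inhibition of growth was calculated against vehicle-exposed controls.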

[11] = NCI Yeast Anticancer Drug Screen. Data for the bub3 strain (AID 167); conditions: S. cerevisiae bub3 mutant strain, active compounds read high
How it was run: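 Compounds were applied to a genetically altered yeast strain carrying a cell-cycle control defect. Growth inhibition was scored against vehicle-treated controls.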

[12] = NCI Yeast Anticancer Drug Screen. Data for the wt2 strain (AID 169);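 note: 0% = growth of vehicle-treated yeast cultures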; conditions: S. cerevisiae wt2 strain growth inhibition, active compounds read high
How it was run: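 Inhibition of yeast growth was determined after compound treatment, normalised to controls receiving only vehicle.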

[13] = NCI Yeast Anticancer Drug Screen. Data for the mlh1 strain (AID 171);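 note: 0% = growth of vehicle-treated control cultures of the same strain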; conditions: S. cerevisiae mlh1 strain growth inhibition, active compounds read high
How it was run: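 Vehicle-normalised growth inhibition of a repair- or checkpoint-altered yeast strain following compound treatment.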

[14] = NCI Yeast Anticancer Drug Screen. Data for the sgs1 strain (AID 173);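 note: 0% = growth of vehicle-only control cultures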; conditions: S. cerevisiae sgs1 mutant, active compounds read high
How it was run: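 Screen format: yeast with repair or checkpoint alterations, compound exposure, growth read relative to vehicle.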

[15] = NCI Yeast Anticancer Drug Screen. Data for the mlh1 rad18 strain (AID 175); conditions: S. cerevisiae mlh1 rad18 strain growth inhibition, active compounds read high
How it was run: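 Vehicle-treated cultures served as the reference for growth inhibition in a yeast strain carrying DNA damage repair alterations exposed to each compound.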

[16] = NCI Yeast Anticancer Drug Screen. Data for the rad18 strain (AID 177); conditions: S. cerevisiae rad18 mutant growth inhibition, active compounds read high
How it was run: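 Test articles were incubated with altered yeast defective in DNA damage repair. Results are given as inhibition of growth versus vehicle.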

[17] = at 5.0 µM (retest, dose inferred, filed as 0.5)
[18] = at 50.0 µM (retest, dose inferred, filed as 5.0)

Measured: growth inhibition

Clc1ccc2c(c1)N(CCCN1CCCC13CCCCC3)c1ccccc1S2
active: [10]; at 50.0 µM 84% | [15]; [18] 95%
inactive: [1]; at 1.2 µM 1% | [1]; at 3.7 µM 3% | [1]; at 11.0 µM 2% | [1]; at 33.0 µM 1% | [1]; at 100.0 µM -7% | [2]; at 1.2 µM 1% | [2]; at 3.7 µM -3% | [2]; at 11.0 µM -5% | [2]; at 33.0 µM -5% | [2]; at 100.0 µM -7% | [3]; at 1.2 µM 0% | [3]; at 3.7 µM 3% | [3]; at 11.0 µM -2% | [3]; at 33.0 µM -3% | [3]; at 100.0 µM -7% | [4]; at 1.2 µM 2% | [4]; at 3.7 µM -1% | [4]; at 11.0 µM 3% | [4]; at 33.0 µM -2% | [4]; at 100.0 µM -2% | [5]; at 1.2 µM 4% | [5]; at 3.7 µM 10% | [5]; [17] 3% | [5]; at 11.0 µM 4% | [5]; at 33.0 µM 4% | [5]; [18] 61% | [5]; at 50.0 µM -2.15% | [5]; at 100.0 µM 2% | [6]; at 1.2 µM -3% | [6]; at 3.7 µM 3% | [6]; [17] -3% | [6]; at 11.0 µM 2% | [6]; at 33.0 µM 0% | [6]; [18] 20% | [6]; at 50.0 µM 39.8% | [6]; at 100.0 µM -8% | [7]; at 1.2 µM -2% | [7]; at 3.7 µM -7% | [7]; at 11.0 µM -2% | [7]; at 33.0 µM 0% | [7]; at 100.0 µM 4% | [8]; [17] -11% | [8]; [18] 43% | [8]; at 50.0 µM -25.4% | [9]; at 1.2 µM 2% | [9]; at 3.7 µM 4% | [9]; at 11.0 µM 4% | [9]; at 33.0 µM 3% | [9]; at 100.0 µM 2% | [10]; [17] -21% | [10]; [18] -5% | [11]; at 1.2 µM 4% | [11]; at 3.7 µM -13% | [11]; [17] -5% | [11]; at 11.0 µM 1% | [11]; at 33.0 µM 2% | [11]; [18] 15% | [11]; at 50.0 µM -0.55% | [11]; at 100.0 µM 7% | [12]; at 1.2 µM 1% | [12]; at 3.7 µM 2% | [12]; at 11.0 µM 0% | [12]; at 33.0 µM -2% | [12]; at 100.0 µM -2% | [13]; at 1.2 µM 0% | [13]; at 3.7 µM 2% | [13]; at 11.0 µM -4% | [13]; at 33.0 µM -15% | [13]; at 100.0 µM 8% | [14]; at 1.2 µM -2% | [14]; at 3.7 µM -3% | [14]; at 11.0 µM -6% | [14]; at 33.0 µM -7% | [14]; at 100.0 µM -6% | [15]; [17] -6% | [15]; at 50.0 µM 10.1% | [16]; at 1.2 µM -1% | [16]; at 3.7 µM -1% | [16]; at 11.0 µM -9% | [16]; at 33.0 µM -22% | [16]; at 100.0 µM -33%
